Experimental data as given in PubChem BioAssay (NCI).
Compounds without any hit were thinned out: in the full panel of roughly 79,000, 15% have a hit. The source made the active and inactive calls. Cut-off read from the data, not from the text of the source: active = growth inhibition above about 70%; inactive = the rest.

Experiments:
[1] = NCI Yeast Anticancer Drug Screen. Data for the rad50 strain (AID 155);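 note: 0% = growth of vehicle-only cultures of the same strain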; conditions: S. cerevisiae rad50 strain growth inhibition, active compounds read high
Summary of the method: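 Readout: growth inhibition relative to vehicle-treated cultures. Compound exposure was carried out in a genetically defined yeast strain deficient in DNA damage repair.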

[2] = NCI Yeast Anticancer Drug Screen. Data for the mec2-1 strain (AID 157); conditions: S. cerevisiae mec2-1 strain, active compounds read high
Summary of the method: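 mec2-1 yeast strain, carrying an alteration in DNA damage repair or cell cycle control, was exposed to compounds; growth inhibition was measured relative to vehicle-treated controls.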

[3] = NCI Yeast Anticancer Drug Screen. Data for the sgs1 mgt1 strain (AID 161);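 note: 0% = growth of cultures given vehicle only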; conditions: S. cerevisiae sgs1 mgt1 strain, active compounds read high
Summary of the method: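 Yeast cells carrying a defined DNA-repair defect were exposed to test compounds. Growth inhibition was measured relative to vehicle-treated controls.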

[4] = NCI Yeast Anticancer Drug Screen. Data for the cln2 rad14 strain (AID 165);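 note: 0% = growth equal to vehicle treated cultures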; conditions: S. cerevisiae cln2 rad14 strain, active compounds read high
Summary of the method: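 Yeast carrying cln2 and rad14 alterations (cell cycle control and DNA damage repair) were exposed to compounds. Growth inhibition was measured against vehicle-treated controls.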

[5] = NCI Yeast Anticancer Drug Screen. Data for the bub3 strain (AID 167); conditions: S. cerevisiae bub3 mutant strain, active compounds read high
Summary of the method: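 Readout: yeast growth inhibition, expressed relative to vehicle-only wells. The test organism is a mutant strain from a panel with lesions in DNA repair or checkpoint genes.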

[6] = NCI Yeast Anticancer Drug Screen. Data for the mlh1 rad18 strain (AID 175); conditions: S. cerevisiae mlh1 rad18 strain growth inhibition, active compounds read high
Summary of the method: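 Growth inhibition of the yeast strain was measured after compound exposure and expressed relative to vehicle-treated controls. The strain carries defined defects in DNA damage repair.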

[7] = at 5.0 µM (retest, dose inferred, filed as 0.5)
[8] = at 50.0 µM (retest, dose inferred, filed as 5.0)

Measured: growth inhibition

O=C(O)c1cc2c3ccccc3sc2c2ccccc12
inactive: [1]; [7] -2% | [1]; [8] 4% | [1]; at 50.0 µM 55.4% | [2]; [7] -3% | [2]; [8] -4% | [2]; at 50.0 µM 5.3% | [3]; [7] -1% | [3]; [8] 3% | [3]; at 50.0 µM 15.1% | [4]; [7] -3% | [4]; [8] -3% | [4]; at 50.0 µM 2.45% | [5]; [7] -3% | [5]; [8] -2% | [5]; at 50.0 µM 19.7% | [6]; [7] -3% | [6]; [8] -2% | [6]; at 50.0 µM 28%

C/C(=N/NC(N)=S)C(C)C
inactive: [1]; [7] 11% | [1]; [8] 37% | [1]; at 50.0 µM 14.3% | [2]; [7] 2% | [2]; [8] 2% | [2]; at 50.0 µM -9.9% | [3]; [7] 2% | [3]; [8] 3% | [3]; at 50.0 µM -11.1% | [4]; [7] 4% | [4]; [8] -5% | [4]; at 50.0 µM 37.6% | [5]; [7] 1% | [5]; [8] -3% | [5]; at 50.0 µM 17.4% | [6]; [7] 2% | [6]; [8] -2% | [6]; at 50.0 µM 4.8%

COC(=O)c1ccc(CCC2=CC(=O)C=CC2=O)cc1
inactive: [1]; [7] 39% | [2]; [7] 39% | [3]; [7] 35% | [4]; [7] 29% | [5]; [7] 43% | [6]; [7] 49% | [6]; at 50.0 µM 65.8%
active: [1]; [8] 99% | [1]; at 50.0 µM 84.3% | [2]; [8] 100% | [2]; at 50.0 µM 92.8% | [3]; [8] 100% | [3]; at 50.0 µM 91.2% | [4]; [8] 75% | [4]; at 50.0 µM 89.3% | [5]; [8] 100% | [5]; at 50.0 µM 91.3% | [6]; [8] 99%

COc1nc(N)c(N=O)c(OCc2ccccc2)n1
inactive: [3]; [7] 62% | [3]; [8] 57% | [4]; [7] 55%
active: [1]; [7] 83% | [1]; [8] 97% | [1]; at 50.0 µM 89% | [2]; [7] 99% | [2]; [8] 98% | [2]; at 50.0 µM 92.6% | [3]; at 50.0 µM 91.4% | [4]; [8] 98% | [4]; at 50.0 µM 89.8% | [5]; [7] 97% | [5]; [8] 98% | [5]; at 50.0 µM 91.6% | [6]; [7] 99% | [6]; [8] 97% | [6]; at 50.0 µM 89.3%

Cc1c2ncccc2cc2oc3ccccc3c(=O)c12
active: [2]; [8] 78% | [5]; [8] 75%
inactive: [1]; [7] 67% | [1]; [8] 9% | [1]; at 50.0 µM 62.7% | [2]; [7] 24% | [2]; at 50.0 µM 14.8% | [3]; [7] 37% | [3]; [8] 6% | [3]; at 50.0 µM 24.4% | [4]; [7] 16% | [4]; [8] 37% | [4]; at 50.0 µM 13.8% | [5]; [7] 15% | [5]; at 50.0 µM 19.9% | [6]; [7] 23% | [6]; [8] 10% | [6]; at 50.0 µM 68.7%

CCCCCCCCCCCC[S+](C)C
active: [2]; [8] 80% | [2]; at 50.0 µM 78.3% | [3]; [8] 83% | [3]; at 50.0 µM 89.5% | [5]; [8] 74% | [5]; at 50.0 µM 90.2% | [6]; [8] 76%
inactive: [1]; [7] 31% | [1]; [8] 52% | [1]; at 50.0 µM 44.9% | [2]; [7] 23% | [3]; [7] 36% | [4]; [7] 17% | [4]; [8] 26% | [4]; at 50.0 µM 41% | [5]; [7] 41% | [6]; [7] 30% | [6]; at 50.0 µM 6.8%

O=C(O)/C=C\C(=O)Nc1ccc2c(c1)C(=O)c1cc(F)ccc1-2
inactive: [1]; [7] 10% | [1]; [8] 20% | [1]; at 50.0 µM 29% | [2]; [7] -1% | [2]; [8] -7% | [2]; at 50.0 µM -2.7% | [3]; [7] -4% | [3]; [8] 19% | [3]; at 50.0 µM -5.2% | [4]; [7] -6% | [4]; [8] 6% | [4]; at 50.0 µM 68.2% | [5]; [7] -2% | [5]; [8] 2% | [5]; at 50.0 µM -36.6% | [6]; [7] 8% | [6]; [8] 17% | [6]; at 50.0 µM 4.5%

CCC(=O)[O][Bi]([c]1ccccc1)[c]1ccccc1
active: [1]; [7] 79% | [1]; [8] 96% | [1]; at 50.0 µM 90.2% | [2]; [8] 97% | [2]; at 50.0 µM 92.4% | [3]; [8] 97% | [3]; at 50.0 µM 92.5% | [4]; [8] 95% | [4]; at 50.0 µM 90% | [5]; [7] 81% | [5]; [8] 96% | [5]; at 50.0 µM 91.5% | [6]; [7] 85% | [6]; [8] 97% | [6]; at 50.0 µM 90%
inactive: [2]; [7] 58% | [3]; [7] 68% | [4]; [7] 49%

CSC(=S)n1nc(-c2ccccc2)c(N=Nc2ccc(Br)cc2)c1-c1ccccc1
inactive: [1]; [7] 6% | [1]; [8] 14% | [1]; at 50.0 µM 41% | [2]; [7] 9% | [2]; [8] 25% | [2]; at 50.0 µM 23.9% | [3]; [7] 5% | [3]; [8] 25% | [3]; at 50.0 µM 6.15% | [4]; [7] 10% | [4]; [8] 4% | [4]; at 50.0 µM 49.9% | [5]; [7] 13% | [5]; [8] 34% | [5]; at 50.0 µM 0.05% | [6]; [7] 5% | [6]; [8] 19% | [6]; at 50.0 µM -10.2%

O=C1c2ccccc2C(O)(c2ccccc2)N1c1ccc([N+](=O)[O-])cc1 (stereo not given)
active: [1]; [8] 99% | [1]; at 50.0 µM 99% | [2]; [8] 100% | [2]; at 50.0 µM 99.3% | [3]; [8] 99% | [3]; at 50.0 µM 99.3% | [4]; [8] 99% | [4]; at 50.0 µM 98.9% | [5]; [8] 99% | [5]; at 50.0 µM 99% | [6]; [8] 99% | [6]; at 50.0 µM 99.3%
inactive: [1]; [7] 7% | [2]; [7] 10% | [3]; [7] 0% | [4]; [7] -3% | [5]; [7] -2% | [6]; [7] 5%
